Shown are actives, neighbours in structure and some others; about 11% of the full set was active somewhere.
L major viab = Leishmania major promastigote growth inhibition, primary screen; inhibition, % at 10 µM; 9% of 200,000 active; Leishmania major promastigotes, resazurin fluorescence viability; in the data active = inhibition above about 50%;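 also: promastigotes grown with compound for 44 hours at 28 °C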
WT yeast gro inh = growth inhibition of WT strain, primary screen, mitochondrial fusion inhibitor project, WT and mutant strains, chemical genetic; mitochondrial fusion phenotypic screen; AID 1362, 2008; 2.1% of 190,000 active; inhibition, % at 10 µM; in the data active = inhibition above about 58%; tested in S. cerevisiae
Autophagy HCS = autophagy modulators in MEF cells, primary screen, imaging, high-content, MEF GFP-LC3; MEF GFP-LC3 puncta imaging; test concentration mostly 10 µM; calls only at 10 µM (by protocol); 0.98% of 190,000 active; AID 463193, 2010;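 active = percentage of spot-positive cells more than 3 SD above its plate mean, without a fluorescence outlier flag or 80% toxicity; inconclusive = no clear call, values can overlap the other calls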;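 also: spot-positive cell cutoff set from DMSO-treated cells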
Ins promoter up = insulin promoter activators in MIN6 cells, imaging, high-content screening, mouse beta cells | MIN6 insulin promoter-GFP reporter; stronger effect = higher value | z-score at 5 µM | 0.3% of 190,000 active | AID 1625, 2009;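 active = z-score above 3 at 5 µM with at least 500 cells counted in the well; inconclusive = wells under 500 cells, flagged as cytotoxic or low count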
INS promoter inh = inhibitors of insulin promoter-driven GFP, primary screen, imaging, TRM-6 cells (human fetal islet line), eGFP reporter, cell count | reporter expression induced with tamoxifen | inhibition, % at 2 µM | 0.9% of 130,000 active;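 active = inhibition above the mean plus 3 SD, with well images judged a real hit on visual review, cut at about 60% in these data, passing the limit was not always enough; inconclusive = inhibition over the cutoff but images rejected on review; inactive = inhibition not above the cutoff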
Starred values were filed as active, the others as inactive; i = inactive; ? = inconclusive; · = no result given; + = active, no number.

SMILES	L major viab	WT yeast gro inh	Autophagy HCS	Ins promoter up	INS promoter inh
CCCOc1ccccc1N/C(=N/c1nc(C)cc(C)n1)NC(=O)COc1ccc(OC)cc1	97.5*	0.4	i	-6.71	16.7
CCOC(=O)c1sc(NC(=O)CSc2nc3c(cc2C#N)CCCCCC3)c(C#N)c1C	-7.5	22.3	+	-0.89	-54.5
Cc1cccc(OCC(O)CN2C(C)(C)CC(O)CC2(C)C)c1 (stereo unspecified)	-3.3	1.4	+	1.09	-6.2
COc1ccc(CCCC(=O)N/N=C/c2cccc(OC)c2O)cc1C	97.9*	-8.5	i	0.39	51.7
COc1ccc(C(C[N+](=O)[O-])C2(c3ccc(OC)c(OC)c3)C(=O)c3ccccc3C2=O)cc1 (stereo unspecified)	99.7*	22.7	i	-0.14	0.0
COc1ccc(C)cc1N(CC(=O)NC1CCCC1)C(=O)CCC(=O)Nc1cc(C)on1	-2.0	10.3	i	-0.17	·
S=C(NCCC(c1ccccc1)c1ccccc1)Nc1cccc(Cl)c1	59.2*	80.2*	i	0.15	6.9
O=S(=O)(c1ccccc1)N1CCN=C1SCc1ccc(Cl)cc1	99.8*	45.9	i	-0.23	23.1
Cc1ccc(-c2nnc(N3CCC(C)CC3)c3ccccc23)cc1C	41.3	82.2*	i	-0.26	·
CCOC(=O)C(C(=O)Nc1nccs1)C1CCCCC1 (stereo unspecified)	51.8*	-11.5	i	·	-26.9
CN1CCN(C(=S)c2ccc(Br)cc2)CC1	84.8*	-19.0	i	0.13	·
CC(=O)Nc1ccc(N2C(=O)c3ccc(C(=O)Nc4nnc(SCc5ccc(F)cc5)s4)cc3C2=O)cc1	10.0	10.5	i	-0.8	·
O=C(/C=C/c1ccccc1[N+](=O)[O-])OCC(=O)c1ccccc1	-3.8	-8.1	i	0.86	17.6
COc1ccccc1N1CCN(C(=O)c2n[nH]c3ccccc23)CC1	-4.4	-11.5	i	-0.95	75.0*
CCOC(=O)c1cnc2ccc(OC)cc2c1NCCc1ccc(OC)c(OC)c1	64.5*	31.7	i	-1.53	42.9
O=[N+]([O-])c1nn(-c2ccccc2)n(O)c1=NCCc1ccccc1	91.3*	-35.9	i	0.56	2.8
O=C(O)/C=C(\Oc1ccccc1)C1(O)CCCCC1	·	·	·	-0.69	·
N=c1sccn1CC(=O)NC(=O)NC1CCCC1	-7.4	10.1	i	·	87.5*
COC(=O)[C@@H]1CCCN1C(=O)CCc1nnc(C2CCCCC2)o1	-2.2	-5.1	i	0.4	-22.2
CCN(CC)CCNc1ccc2nnc(CCNS(=O)(=O)c3ccc(C)cc3)n2n1	-5.8	-6.6	i	0.61	33.3
O=C(c1n[nH]c2ccccc12)N1CCN(c2ccc(F)cc2)CC1	12.2	12.1	i	-0.48	·
O=C(NC1CCCCC1)C1Cc2ccccc2CN1S(=O)(=O)c1ccc(F)cc1 (stereo unspecified)	42.6	16.7	i	-0.43	-293.1
COC(=O)CCC(=O)Nc1sc(Cc2ccccc2)c(C)c1C(N)=O	-8.8	63.7*	i	-0.29	-9.5
CC(/C=C1\SC(=S)N(CC(=O)O)C1=O)=C\c1ccccc1	·	·	·	-0.34	·
COc1ccc(C(C)(C)C)cc1NC(=S)NCCN1CCOCC1	-2.5	0.4	i	-0.16	·
SMILES	L major viab	WT yeast gro inh	Autophagy HCS	Ins promoter up	INS promoter inh
CC1CCN(c2ccc(C(=O)Nc3ccc4c(c3)OCO4)cc2[N+](=O)[O-])CC1	97.7*	11.1	i	0.3	-17.2
O=S(=O)(NC1=NCCC1)c1cccc(NC(=S)NCCc2ccccc2)c1	2.2	-0.5	i	·	6.7
OC(COCc1ccc2c(c1)OCO2)CN1CCN(Cc2ccccc2)CC1 (stereo unspecified)	88.8*	39.5	i	0.45	-8.7
O=c1[nH]c(=O)n(Cc2ccco2)c2c1C(C(F)(F)F)(C(F)(F)F)N=C(CCC1CCCCC1)N2	3.4	18.8	i	0.59	36.1
Cn1nc(C(=O)NCc2ccco2)c2ccccc2c1=O	-4.2	6.1	i	0.14	61.5*
COc1ccc2nc(NC3=NC(c4ccccc4)CC(=O)N3)nc(C)c2c1 (stereo unspecified)	94.4*	3.5	i	-1.13	15.8
CC(=O)Nc1cccc(CNCc2cccc(NC(C)=O)c2)c1	1.4	-6.9	i	-0.03	·
CCC(=O)NC(=S)Nc1cccc(Cl)c1N1CCCCC1	12.6	22.6	i	0.89	3.3
COc1ccccc1N1CCN(C(=O)c2ccc(CSc3ccccc3)cc2)CC1	5.6	61.4*	i	-0.06	-1.6
COc1ccc(C2N(S(=O)(=O)c3ccc(C)cc3)CCN2S(=O)(=O)c2ccc(C)cc2)cc1	66.2*	8.6	i	-1.62	-27.6
O=C(O)CCCC(=O)Nc1cccc([N+](=O)[O-])c1	1.9	-3.5	i	0.19	·
CN(C)CCCOC(=O)c1sc2ccccc2c1Cl	58.8*	9.8	i	0.38	·
Clc1ccc(C2=NNC(=NCc3ccc4c(c3)OCO4)SC2)cc1	15.6	61.1*	i	-0.36	·
O=C(Cn1nc(-c2ccccc2Cl)ccc1=O)Nc1ccc(Br)cc1	-7.5	48.4	i	-1.37	-6.7
CC(C)CCN1CCN(Cc2cccs2)CC1CCO (stereo unspecified)	-0.5	0.4	i	0.79	·
CC1CCc2c(sc(NC(=O)COC(=O)c3ccc(O)cc3)c2C#N)C1 (stereo unspecified)	-5.1	96.5*	i	-0.37	-21.4
COc1ccccc1N1CCN(CC(=O)Nc2cc(C)nn2-c2nc(C)cc(C)n2)CC1	·	7.8	·	·	·
Cc1oc2ccc(NS(=O)(=O)c3cccc4cccnc34)cc2c1C(=O)OC(C)C	8.6	-1.6	i	-0.59	·
Cc1ccccc1NS(=O)(=O)c1cc(C(=O)Nc2cccc(N(C)S(C)(=O)=O)c2)ccc1C	96.9*	4.9	i	-1.08	·
CCN1CCN(CCCNC(=O)c2ccc(/C=C3/Sc4ccccc4N(Cc4ccccc4F)C3=O)cc2)CC1	97.8*	81.9	i	-0.44	5.9
CSc1nsc(SC)c1NC(=O)OCC1CCCO1 (stereo unspecified)	-4.0	3.3	i	-0.4	-72.7
O=C(N=Nc1c(O)n(C2OC(=O)c3ccccc32)c2ccccc12)c1ccco1 (stereo unspecified)	·	·	·	0.21	·
O=C(COc1ccccc1)N1c2ccccc2Sc2ccccc21	9.4	40.0	i	-0.53	?
Nc1nc2sc3c(c2c(=O)s1)CCCC3	16.5	35.3	i	-0.31	8.1
O=C(NCc1ccc(Cl)cc1)c1ccccc1CCc1ccccc1	0.8	-3.8	i	-0.57	-23.5
CCOC(=O)C1CCN(C(=O)c2ccc3c(c2)OCO3)CC1	0.1	-8.3	i	0.26	·
Cc1ccnc(NC(c2ccccn2)c2c(C)[nH]c3ccccc23)c1 (stereo unspecified)	74.1*	-5.7	i	0.22	-52.9
COc1cccc(/C=N/Nc2ncnc3c2ncn3Cc2ccccc2)c1O	87.9*	6.0	i	-0.9	0.0
CCN(CC)CCCN1C(=O)C(O)=C(C(C)=O)C1c1ccc(OC)cc1OC (stereo unspecified)	·	-2.3	·	·	·
COc1ccccc1-c1cc2nc(C)cc(C)n2n1	·	·	·	-0.02	·

High-throughput results from PubChem.
